From PubChem BioAssay (EPA / NIEHS) come the findings set out here.

The nature of test [1]: IUF_NPC2c_oligodendrocyte_migration_120hr: Leibniz Research Institute for Environmental Medicine (IUF) 120-hour Neural Progenitor Cell Migration Assay for Oligodendrocyte Migration (NPC2c) (AID 2284297).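 Further: O4-positive oligodendrocyte migration distance divided by radial glia migration distance.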 Put shortly: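 Human fetal cortex-derived neural progenitor spheres (0.3 mm) were plated on poly-D-lysine/laminin in N2 differentiation medium and exposed to 7 concentrations for 120 h, with half-medium renewal at day 3. Oligodendrocyte migration distance was normalized to radial glia migration, relative to DMSO.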

The nature of test [2]: IUF_NPC2a_radial_glia_migration_120hr: Leibniz Research Institute for Environmental Medicine (IUF) 120-hour Neural Progenitor Cell Migration Assay for Radial Glia Migration (NPC2a) (AID 2284298). In outline:
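Single 0.3 mm primary human fetal-cortex (GW 16-19) NPC spheres were plated on poly-D-lysine/laminin in N2 differentiation medium and exposed from day 0 for 120 h, half-medium refreshed day 3. Migration distance came from Hoechst nuclei-density imaging, relative to DMSO.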

A short description of test [3]: IUF_NPC2a_radial_glia_migration_72hr: Leibniz Research Institute for Environmental Medicine (IUF) 72-hour Neural Progenitor Cell Migration Assay for Radial Glia Migration (NPC2a) (AID 2284299). In outline: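 Migration out of plated human neural progenitor spheres is scored at 72 h as the distance in um from the sphere core edge to the edge of the migration area. Values are the mean of four manual measurements per well, normalised to DMSO.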

The nature of test [4]: IUF_NPC2b_neuronal_migration_120hr: Leibniz Research Institute for Environmental Medicine (IUF) 120-hour Neural Progenitor Cell Migration Assay for Neuron Migration (NPC2b) (AID 2284300). In outline: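 Primary human fetal cortex neural progenitor spheres (0.3 mm) plated on poly-D-lysine/laminin in N2 differentiation medium, exposed 120 h with half-medium refresh at day 3. TUBB3-stained neuron distance from sphere core, normalized to radial glia migration, versus DMSO.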

Test [5] is described as follows: IUF_NPC3_neuronal_differentiation_120hr: Leibniz Research Institute for Environmental Medicine (IUF) 120-hour Neuronal Differentiation Assay (NPC3) (AID 2284301). Put shortly: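 Human fetal (GW 16-19) neural progenitor spheres (0.3 mm) plated on poly-D-lysine/laminin in N2 differentiation medium, exposed 120 h at 37C with half-medium renewal day 3; 7 concentrations. TUBB3+ cells as % of Hoechst nuclei, CNN-identified; DMSO baseline.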

Test [6] can be described thus: IUF_NPC4_neurite_length_120hr: Leibniz Research Institute for Environmental Medicine (IUF) 120-hour Neuronal Morphology Assay for Neurite Length (NPC4) (AID 2284302). In outline:
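Human fetal neural progenitor spheres (0.3 mm) plated on poly-D-lysine/laminin in N2 differentiation medium, exposed from day 0 for 120 h with half-medium refresh at day 3, 37C. Mean neurite length (um) of TUBB3-positive neurons from skeletonized immunostaining images; DMSO ≤0.1%.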

A short description of test [7]: IUF_NPC4_neurite_area_120hr: Leibniz Research Institute for Environmental Medicine (IUF) 120-hour Neuronal Morphology Assay for Neurite Area (NPC4) (AID 2284305; active means hit-call score of the fitted dose curve at least 0.9, where 1 is the maximum). In outline: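 Human fetal neural progenitor spheres (0.3 mm) plated on poly-D-lysine/laminin in N2 differentiation medium, exposed 120 h (7 concentrations, DMSO ≤0.1%, half-medium refresh day 3). Fixed, TUBB3 immunostained; mean neurite area per neuron by Omnisphero skeletonization.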

Test [8] in a line: IUF_NPC2-5_cytotoxicity_72hr: Cytotoxicity Assessment at 72 hours in the Leibniz Research Institute for Environmental Medicine (IUF) Neural Progenitor Cell Migration and Differentiation Assay for Cytotoxicity (NPC2-5) (AID 2284306; active means hit-call score of the fitted dose curve at least 0.9, where 1 is the maximum;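 further: LDH release into supernatant measured by resorufin fluorescence marking membrane damage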). In outline:
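Human fetal primary neural progenitor spheres (0.3 mm) plated on poly-D-lysine/laminin in N2 differentiation medium, exposed from day 0 at 37C. LDH-dependent resazurin-to-resorufin fluorescence in supernatant at 72 h; 7 concentrations, DMSO at most 0.1%.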

Test [9] is described as follows: IUF_NPC2-5_cell_number_120hr: Cell Number Assessment at 120 hours in the Leibniz Research Institute for Environmental Medicine (IUF) Neural Progenitor Cell Migration and Differentiation Assay (NPC2-5) (AID 2284308).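 Further: count of Hoechst-stained nuclei in migration zone around plated human neural progenitor spheres.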 In outline: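 Primary human fetal neural progenitor spheres (GW 16-19, 0.3 mm) plated on poly-D-lysine/laminin in N2 differentiation medium, exposed from day 0 for 120 h with half-medium refresh at day 3; Hoechst-positive nuclei counted in migration area versus DMSO control.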

Test [10] can be described thus: IUF_NPC2-5_viability_120hr: Viability Assessment at 120 hours in the Leibniz Research Institute for Environmental Medicine (IUF) Neural Progenitor Cell Migration and Differentiation Assay (NPC2-5) (AID 2284312). Put shortly: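 Human fetal neural progenitor spheres (0.3 mm) plated on poly-D-lysine/laminin in N2 differentiation medium, exposed 120 h with half-medium refresh at day 3. Viability by alamar blue resazurin fluorescence; 7 concentrations, DMSO max 0.1%.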

Test [11] in a line: CCTE_Mundy_HCI_iCellGluta_NOG_NeuriteLength: CCTE's Neurite Outgrowth Assay in iCellGluta cells for Neurite Length, Mundy Lab (AID 2284318; active means hit-call score of the fitted dose curve at least 0.9, where 1 is the maximum). In outline:
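Automated high-content imaging of betaIII-tubulin (Alexa Fluor-488) and Hoechst-stained cells gave neurite length, normalized to the DMSO baseline.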

The nature of test [12]: TAMU_PeakParms_SingleDonor1434_Asystole: Texas A&M University (TAMU) 1.5-hr Human Induced Pluripotent Stem Cell (iPSC)-derived Cardiomyocytes Calcium (Ca+2) Flux Assay for Cardiotoxicity: Asystole (quiescence of beating) (AID 2284328; active means hit-call score of the fitted dose curve at least 0.9, where 1 is the maximum). In outline: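 Donor 1434 iPSC-cardiomyocytes exposed 90 min at 37C, 5% CO2, to 0.2, 1, 10 and 100 uM in 0.5% DMSO. Ca2+ dye fluorescence gave average peak frequency; POD is EC95, a 95% beat-rate drop versus controls.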

Test [13] in a line: IUF_NPC1_cytotoxicity_72hr: Cytotoxicity Assessment at 72 hours in the Leibniz Research Institute for Environmental Medicine (IUF) Neural Progenitor Cell Proliferation Assay (NPC1) (AID 2284332; active means hit-call score of the fitted dose curve at least 0.9, where 1 is the maximum;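 further: rising LDH signal means more cytotoxicity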). In outline:
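hNPC spheres (fetal brain, gestational week 16-19) grown under proliferative EGF/FGF conditions, pH 7.2-7.6, were treated continuously for 72 h. Cytotoxicity came from LDH-coupled resazurin fluorescence in each well's supernatant.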

The nature of test [14]: CCTE_Mundy_HCI_iCellGluta_NOG_NeuronCount: CCTE's Neurite Outgrowth Assay in iCellGluta cells for Neuron Count, Mundy Lab (AID 2284340; active means hit-call score of the fitted dose curve at least 0.9, where 1 is the maximum;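 further: cells fixed about 48 h after compound addition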). Put shortly:
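Neuron count read by automated high-content imaging of Hoechst 33342 and betaIII-tubulin/Alexa Fluor-488 labelling in human iPSC glutamatergic neurons. Activity fitted relative to DMSO.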

Test [15] is described as follows: CCTE_Mundy_HCI_iCellGluta_NOG_NeuriteCount: CCTE's Neurite Outgrowth Assay in iCellGluta cells for Neurite Count, Mundy Lab (AID 2284342; active means hit-call score of the fitted dose curve at least 0.9, where 1 is the maximum;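 further: chemical exposure about 48 hours starting 2 hours after plating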).

“And” between values parts separate entries of the source, which are not always exact repeats. Identical values can stand only once. Records with an inconclusive call do not appear. Where a structure was tested more than once in an assay, its records may differ in their call. The source made the active and inactive calls. How the source made its calls, unless noted: active means hit-call score of the fitted dose curve at least 0.9, where 1 is the maximum; inactive means score below 0.9.

As usually defined, the AC50 is the concentration at which the activity in the assay is half-maximal. As to `[CH3][Hg][Cl]`, the AC50 in test [1] is 128 nM (active); in test [2], 1.05 µM (active) and 160 nM (active); in test [3], 1.11 µM (active) and 255 nM (active); in test [4], 138 nM (active); in test [5], 325 nM (active) and 124 nM (active); in test [6] it was 298 nM (active) and 69.7 nM (active). The AC50 in test [7] was 629 nM (active) and 78.3 nM (active); in [9] it was 823 nM (active) and 130 nM (active); in test [10], 276 nM (active); in [11] it was 76.3 nM (active); in [14], 80.6 nM (active); in test [15], 96.5 nM (active). In addition, the compound was classed as inactive in test [1], in test [4], in [8], in [10], in test [12] and in test [13].
